Experimental data from ChEMBL document CHEMBL4513216, “Probing the Open Global Health Chemical Diversity Library for Multistage-Active Starting Points for Next-Generation Antimalarials” (ACS Infect Dis, 2020).
Among all 69,000 compounds or so, about 8,600 (12%) showed an effect of 50% or more. This is one part of a sample in which strong results are shown more often than they occur.

tested on: Plasmodium berghei; experiment: Screen against P. berghei liver stage (PbLuc), transformed with Luciferase, at 10uM; assay type: functional, HepG2; conditions: tested at 10 uM

Row | Compound | INHIBITION
1 | CC(C)c1nc(CN(C)S(=O)(=O)c2cccs2)cs1 | 55.4%
2 | Cc1ccc(NC2CCN(C(=O)c3c(C)oc(C)c3C)CC2)nn1 | 9.365%
3 | Cc1c(C(=O)NC(C)C(C)C)nnn1-c1cccc2c1CCN(C)C2 (stereo not given) | 11.8%
4 | O=C(CN1CCCC(Cn2cncn2)C1)NCCC1=CCCCC1 (stereo not given) | 37.9%
5 | CNc1c(NCc2ccco2)c(=O)c1=O | 33.5%
6 | CN1CCN(CC2CN(CC3CC3)Cc3nccn3C2)CC1 (stereo not given) | 19.4%
7 | Cc1cnn(CCC(=O)N2CCN(c3ccc(C#N)cn3)CC2)c1 | 5.9%
8 | O=C1NCC2=Nc3ccccc3NC(c3ccccc3)C12 (stereo not given) | 7.92%
9 | CO[C@H]1CN(C(=O)c2cccc(C)n2)CC[C@@]12CCCO2 | 21.7%
10 | Cc1ccc(N2CCCc3sc(C(=O)NCC4CCCO4)nc32)nn1 (stereo not given) | 15.4%
11 | CCc1cc(C(=O)N2CCCC2c2nc(C)c(CC)c(O)n2)on1 (stereo not given) | -21.4%
12 | Cc1cc(-c2cnc(NCc3cccnc3)nc2C(C)C)on1 | 69.4%
13 | Cc1cnn(CC(C)NCc2ccc(-n3cccn3)cc2)c1 (stereo not given) | -1.58%
14 | CC(=O)c1cc(C(=O)N2CCN(C)Cc3ccccc32)n(C)c1 | -94.3%
15 | Cc1ccc(C(=O)Nc2cn[nH]c2)cc1F | 0.5%
16 | CC(C)c1cc(NC(=O)CN2CCCC2Cn2cccn2)on1 (stereo not given) | 19.5%
17 | CN(CCc1ccccn1)C(=O)CCC1CCCN(S(C)(=O)=O)C1 (stereo not given) | 15.3%
18 | CO[C@@H]1CCN(C(=O)Cc2ccsc2)[C@H]1Cc1cccnc1 | -41%
19 | COc1c(C)cnc(CN2CCC(N(C)S(C)(=O)=O)CC2)c1C | -21.9%
20 | COc1ccc(CN(CCC#N)CCN2CCOCC2)cc1OC | 43.4%
21 | CC(C)c1ccc(OCCNC(=O)c2ccoc2)cc1 | 87.1%
22 | COCCC1(CNC(=O)Nc2ccc(-n3ccnn3)cc2)CCC1 | -12.2%
23 | CC(NC(=O)CCC(C)(C)C)C(=O)Nc1ccc(-n2cncn2)cc1 (stereo not given) | 50%
24 | CN(C)C(=O)N1CCC2(CC1)C(c1cnn(C)c1)CC(=O)N2C (stereo not given) | 39.2%
25 | O=C(CCOc1ccccc1)N1CCCC(n2cncn2)C1 (stereo not given) | -13.255%
26 | COCc1nc(C2CC2)nn1-c1ccccc1Cl | 37.2%
27 | Cc1cnc(CCN(C)C(=O)c2cccc(N(C)C)c2)s1 | 33.7%

Row | Compound | INHIBITION
28 | CCC(=O)N1CCN(c2nc(C)nc3c(C)nn(C)c23)CC1 | 27.5%
29 | NCCCC(=O)NCC1(O)CCN(c2ccnc3cccnc23)C1 (stereo not given) | 8.3035%
30 | Cc1noc(CS(=O)(=O)C/C=C/c2ccccc2)n1 | 60.2%
31 | O=C(COCC(=O)N(c1ccccc1)c1ccccc1)N1CCOCC1 | 13.3%
32 | COCC1CC2(CCN(S(=O)(=O)C3CC3)CC2)CN1c1ncccn1 (stereo not given) | 19.5%
33 | Cc1nnc(SCc2ccccn2)s1 | 44.1%
34 | O=C(Nc1cc(F)ccc1OCC1CCCO1)N1CCCC1 (stereo not given) | 17.8%
35 | CC(=O)Nc1nc(CN2CCOC(Cn3cncn3)C2)cs1 (stereo not given) | 11.6%
36 | CCN1CC(C(=O)N2CCN(c3nsc4ccccc34)CC2)CCC1=O (stereo not given) | 33.9%
37 | CC(=O)N1CCN(Cc2ccsc2)CC2(CC(=O)N(C)C2)C1 (stereo not given) | 16.1%
38 | Cc1nc(-c2nnc[nH]2)sc1C(=O)N1CCCC1c1cccs1 (stereo not given) | -81.2%
39 | CN(C)CCn1c(=O)oc2ccc(NC(=O)CSc3ccccc3)cc21 | 24.3%
40 | CCc1noc(C(C)N(C)CC(=O)Nc2c(C)cccc2C)n1 (stereo not given) | -8.69%
41 | COC(=O)N1CCCCC1C(=O)N1CCCN(c2ccnc(C)c2)CC1 (stereo not given) | 15.9%
42 | O=c1[nH]cnc2c1CCN(S(=O)(=O)c1ccc(OC(F)(F)F)cc1)C2 | -10.1%
43 | CCOc1cc(=O)n2c(c1C(=O)OCc1ccc(F)cc1)CCCC2 | -3.77%
44 | CCc1cnc(CN(C)C2CCN(CC3CCOCC3)C2)o1 (stereo not given) | 5.85%
45 | N#Cc1ccc(OCCN2CCc3cncnc3C2)cc1 | 9.54%
46 | CCCc1csc(-c2ccc(S(C)(=O)=O)cc2)n1 | -39.1%
47 | COc1ccc(Cl)cc1NCc1nc2[nH]c(C)c(C)c(=O)n2n1 | 16%
48 | COc1ccc(C(=O)CN(C2=NCCCCC2)c2ccccc2)cc1 | 20.1%
49 | CCC1CN(C(=O)c2ccc(O)cn2)CCC(=O)N1Cc1ccccc1 (stereo not given) | 66.8%
50 | NC(=O)c1ccnc(N2CCN(Cc3ccc(F)cc3Cl)CC2)c1 | 83.2%
51 | O=C(C1CCCO1)N1CCc2onc(-c3ccc(Cl)cc3)c2C1 (stereo not given) | 59.1%
52 | Cc1cnn(CC2CCCN2C(=O)Cc2c(C)nc(C)[nH]c2=O)c1 (stereo not given) | 31.8%
53 | CNc1ncc(CN(C)C(=O)c2cccc(Cn3cccn3)c2)cn1 | 18.5%
54 | N#Cc1ncn(CC(=O)Cc2c(F)cccc2Cl)n1 | 26.8%

Row | Compound | INHIBITION
55 | CC(C)n1cnnc1CN(C)C(=O)CCn1cnc2ccccc2c1=O | -17.6%
56 | Fc1cnc(N2CCCn3c(CN4CCOCC4)nnc3C2)nc1 | -16.9%
57 | CC(C)n1nc(CNc2ncccn2)c2c1CN(C1CCOCC1)CC2 | -18.2%
58 | O=C(CCn1cccn1)N1CC[C@@H](c2ccc3ccccc3c2)[C@H](O)C1 | -28.9%
59 | Cc1ccc(C)n1C(C)C(=O)N1CCCN(Cc2cscn2)CC1 (stereo not given) | 26.55%
60 | CC(CN(C)C(=O)c1cn(C)nc1-c1ccc(F)cc1F)C(=O)O (stereo not given) | 24.4%
61 | CN(C)C(=O)c1cn[nH]c1C1CCCN1Cc1nccn1C (stereo not given) | 55.8%
62 | Cc1noc([C@H]2C[C@H]3OCC[C@H]3N(Cc3ccc(F)cc3)C2)n1 | 35.7%
63 | Cc1csc(CN2CC[C@H]3O[C@H](C(=O)Nc4cccnc4)CC[C@H]32)n1 | 81.5%
64 | CCS(=O)(=O)N1CCN(C(=O)NC(C)C)CC2(CNC(=O)C2)C1 (stereo not given) | 3.25%
65 | CN(C)C(=O)CO[C@H]1CN(Cc2ccoc2)[C@@H]2COC[C@H]12 | 39.5%
66 | O=C([C@@H]1COC[C@H]2CN(C3CCOCC3)C[C@H]21)N1CCCCO1 | -3.1%
67 | Cc1ncsc1CN1CCOC(C)(C(N)=O)C1 (stereo not given) | 15.5%
68 | CNC(=O)Cn1c(-c2ccco2)nn(-c2ccccc2OC)c1=O | 59.5%
69 | CCn1cc(-n2cc3nc(N4CCC(O)CC4)[nH]cc-3c2=O)cn1 | -10.6%
70 | O=C(NCc1cn2c(n1)SCC2)c1cn(CCN2CCCCC2)nn1 | 21%
71 | COc1ccccc1CN1CCCCC1c1n[nH]cc1-c1cc(C)no1 (stereo not given) | 24.8%
72 | c1csc(CN2CCc3ncnc(C4CCOC4)c3CC2)c1 (stereo not given) | 33%
73 | CO[C@@H]1CC[C@H]2[C@H]1OCCN2C(=O)COc1ccc(C)cc1 | 47.5%
74 | Cc1cccc(CN2CCc3[nH]nc(C(=O)N4CCNC(=O)C4)c3C2)n1 | 49.7%
75 | CCOCCCNC(=O)N(C)Cc1ccc(SC)c(OC)c1 | 12.6%
76 | Cc1ccc(CN2CCOC(c3cnccn3)C2)s1 (stereo not given) | 16.82%
77 | CCN1CCCC1CNCc1cc2cc3c(cc2[nH]c1=O)OCCO3 (stereo not given) | 58.2%
78 | COc1ccnc(NC2CCN(CC(=O)Nc3ccccc3)CC2)n1 | 60.8%
79 | Cc1ccn(-c2ccccc2NCc2cscn2)n1 | 52.4%
80 | CCc1noc(CN(CC)C(=O)C2CC(=O)N(Cc3ccncc3)C2)n1 (stereo not given) | 53.2%
81 | O=C(c1ccco1)N1CCCC2(CN(Cc3cccs3)CCO2)C1 (stereo not given) | 2.02%

Row | Compound | INHIBITION
82 | COc1cc(C(=O)N(Cc2ccco2)C2CC2)cc(OC)c1OC | 53.4%
83 | C[C@]1(O)CCN(Cc2c[nH]cn2)C[C@@H]1Oc1cccc(F)c1 | 32.3%
84 | Cc1nc2c(c(NC(C)C)n1)CCN(C1CCOCC1)CC2 | 36.4%
85 | CN1C[C@@H](C(=O)N(C)C)[C@@]2(CCc3ccccc3C(=O)N2)C1 | 4.41%
86 | CCn1ccc(NC(=O)CCc2c(C)noc2C)n1 | 38.7%
87 | CCCc1ccc(CN2C[C@H]3C(=O)N(CC4CC4)C[C@@]3(C(=O)O)C2)o1 | 6.28%
88 | O=C1NC2(CCN(CCO)CC2)CC1c1ccccc1 (stereo not given) | 21.6%
89 | COc1c(CNCc2cccnc2N2CCCCC2)c(C)nn1C | -91.6%
90 | Cc1cnn(C2CCCN(C(=O)c3cc(Cl)c4c(c3)OCO4)C2)c1 (stereo not given) | 37.9%
91 | FC(F)(F)c1[nH]nc2c1CN(Cc1ccccc1)CC2 | 84.2%
92 | CCNC(=O)CN1CCC(OCC2CCCO2)CC1 (stereo not given) | 68.8%
93 | Cc1nc(CCNC(=O)N2CCC(Cc3cnn(C)c3)C2)cs1 (stereo not given) | -4.74%
94 | O=c1[nH]cc(Nc2ccc(Cl)cc2)c(=O)[nH]1 | 15.4%
95 | CCS(=O)(=O)NC[C@]12COC[C@H]1CN(Cc1cccnc1)C2 | 24.9%
96 | CN(C)CC1CN(c2ncnc3ccsc23)CCO1 (stereo not given) | 30.8%
97 | O=C(c1cnc(Nc2ccccc2)nc1)N1CCC2(CCNCC2)CC1 | 30.4%
98 | CCOc1ccc(Oc2cc(N)ccn2)cc1 | -55.5%
99 | CCC1CN(CC(=O)NCCN2CCCCC2)c2ccccc2S1 (stereo not given) | 9.57%
100 | O=C(NCCC1CN(C2CCCC2)CCO1)c1c[nH]c(=O)[nH]c1=O (stereo not given) | 8.08%
101 | O=C(CN1C(=O)c2ccccc2CS1(=O)=O)c1ccccc1 | 74.2%
102 | COc1cccc(-c2n[nH]cc2CNC2CCN(C3CC3)CC2)c1 | 3.46%
103 | CC(C)N1CCOCC2(CCN(c3cnccn3)CC2)C1 | 35.8%
104 | CCN(Cc1ccccc1)c1ncnc2c(C)nn(CC)c12 | -1.57%
105 | CN(C)C(=O)C1OC2(CCN(C(=O)c3ccoc3)CC2)c2ccccc21 (stereo not given) | 22.2%
